Laboratory results taken from PubChem BioAssay (NCI).
The panel holds about 83,000 compounds, 20% with a hit somewhere; the sample as a whole holds those more often.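 96-well plates, one dose, 48 hours. Percent growth reported; active if below 10.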 The source made the active and inactive calls.

test system: OVCAR-5 ovarian; experiment: NCI-60 one-dose screen, 48 h (100 = growth as untreated, 0 = no growth, -100 = all killed); conditions: 10 µM unless noted
Experimental: Growth inhibition of the OVCAR-5 human tumor cell line is measured as a screen for anti-cancer activity. Cells are grown in 96 well plates and exposed to the test compound for 48 hours. Compounds are tested at a single concentration, which is 10^-5 M for most compounds. The reported endpoint is percent growth (GI% or GIPRCNT), where numbers from 0 - 100% represent growth inhibition, and numbers from -100% - 0 represent cell death. For example, a value of 40 represents 60% growth inhibition. A value of 0 means no net growth occurred over the course of the experiment. A value of -40 indicates 40% of cells at the beginning of the experiment died by the end of the experiment. A value of -100 means all cells are dead at the end of the experiment.
NCI-60 Human Tumor Cell Lines Screen was performed using the standard one-dose NCI protocol, which is described in more detail at https://dtp.cancer.gov/discovery_development/nci-60/default.htm.
Compounds with GIPRCNT values below 10 were considered active. Activity score was based on GIPRCNT using the following formula: […]
Score is 0 for GIPRCNT values of 100 or above, 50 for GIPRCNT values of 0, and 100 for GIPRCNT values of -100.

SMILES	growth
CC(=O)OC[C@H]1O[C@H](OC(C)=O)[C@H](NC(=O)/C=C/CCl)[C@@H](OC(C)=O)[C@@H]1OC(C)=O	84.5% (inactive)
COc1cccc(-c2nc3sccn3c2-c2ccnc(NCCCNS(=O)(=O)c3cccc(F)c3)c2)c1	59.4% (inactive)
CSc1nc(-c2cccc(NC(=O)CCl)c2)c(C#N)c(=O)n1C	26.7% (inactive)
COC(=O)c1ccc(Cn2cnc3c(N)ncnc32)cc1	115% (inactive)
CCN(CC)c1ccc2c(c1)Oc1nc(N)c(C#N)c(N)c1C2Sc1ccc(SC)cc1 (stereo not given)	-27.1% (active)
COc1cc2c(cc1O)CC[C@@H]1[C@@H]2CC[C@]2(C)[C@@H](OCCN(C)C)CC[C@@H]12	78.8% (inactive)
COc1ccc(C(=S)N2CCN(c3cccc(Cl)c3)CC2)cc1	98.5% (inactive)
COc1ccc(-c2nc3ccc(-c4nc5ccc(N6CCN(c7ccc(F)cc7)CC6)cc5[nH]4)cc3[nH]2)cc1OC	96.1% (inactive)
Cc1ccc(NC(=O)/C=C/c2ccccc2)c(C(N)=O)c1	51.8% (inactive)
CC(=O)c1cc2c(N)c(C(=O)Nc3ccccc3)sc2nc1C	96% (inactive)
COc1ccc(C2C(C#N)=C(N)Oc3n[nH]c(-c4cccs4)c32)cc1I (stereo not given)	107% (inactive)
COc1ccc(/C=C(\C#N)C(=O)Nc2cccc(Nc3nc(SC)nc(-c4cccc([N+](=O)[O-])c4)c3C#N)c2)cc1OC	96.6% (inactive)
C=CC(=O)Nc1cccc(-c2nc(SC)nc(NCCN3CCOCC3)c2C#N)c1	107% (inactive)
Cc1cc(C)c2nc3nc(C)cc(C)c3c(N)c2c1	28.7% (inactive)
O=[N+]([O-])c1ccc2c(c1)Cc1cc(F)ccc1-2	96.6% (inactive)
O=C(COc1ccc(/C=C2\COc3ccccc3C2=O)cc1)Nc1nccs1	93% (inactive)
O=C(COc1ccc(/C=C2\CSc3ccccc3C2=O)cc1)Nc1nccs1	92.6% (inactive)
O=C(N=Nc1c(O)[nH]c2ccc(Br)cc12)c1cc(-c2ccccc2)on1	98.9% (inactive)
Cc1cc(C)nc(SC2=C(Nc3ccc(O)cc3)C(=O)N(Cc3ccccc3)C2=O)n1	120% [40 µM] (inactive)
O=C(/C=C/C=C/c1ccc2c(c1)OCO2)N/N=C\c1ccc(O)cc1O	42.5% (inactive)

SMILES	growth
CCOc1nc(-c2ccccc2)cc2c(O)c(C(=O)O)[nH]c(=O)c12	104% (inactive)
NC(=O)c1cc(I)ccc1NC(=O)/C=C/c1ccccc1Cl	38.2% (inactive)
COc1ccc(/C=C\c2cc(OC)c(OC)c(OC)c2)cc1OC(=O)c1cccc(Cn2cc(CCOC(=O)[C@H](N)Cc3cn(C)c4ccccc34)nn2)c1	41% (inactive)
COc1ccc(CN2c3ccccc3Oc3ccccc32)cc1F	86.7% (inactive)
CCCCn1c(-c2ccc(C(=O)O/N=C(\N)c3ccc4ccccc4c3)cc2)nc(-c2ccccc2)c1-c1ccccc1	79.1% (inactive)
Cc1nn(-c2cc(=O)[nH]c3ccccc23)c(N)c1C#N	101% (inactive)
CCCOc1cc2ccccc2cc1C(=O)Nc1nc(NC)c2c(ccc3nccc32)[nH]1	-61.4% (active)
OC(c1cc2cc(Cl)c(Cl)cc2c2cc(C(F)(F)F)ccc12)C1CCCCN1 (stereo not given)	-41.6% (active)
O=C1/C(=C/c2ccccc2O)N=C2SCCCN12	91.7% (inactive)
CCCCC/C(C=C(C#N)C#N)=C/c1ccccc1	113% (inactive)
Cn1cc(-c2nonc2-c2cn(C)c3ccc(F)cc23)c2ccccc21	41.5% (inactive)
CC[C@@H](C(=O)[C@@H](C)[C@@H](O)[C@H](C)[C@@H]1O[C@@H]([C@@H](CC)C(=O)O)CC[C@@H]1C)[C@H]1OC2(C=C[C@@H](O)[C@]3(CC[C@@](C)([C@H]4CC[C@](O)(CC)[C@H](C)O4)O3)O2)[C@H](C)C[C@@H]1C (stereo not given in full)	57.7% (inactive)
N#CCCN=Nc1c(O)[nH]c2ccc(F)cc12	97.7% (inactive)
Cc1ccc2c(C(C[N+](=O)[O-])c3ccccc3F)c(-c3ccccc3)[nH]c2c1 (stereo not given)	74.4% (inactive)
COc1cccc(/C=C2\Oc3cc(OCCN4CCCC4)ccc3C2=O)c1	100% (inactive)
COc1ccccc1Nc1nc(-c2cc3cccc(C(F)(F)F)c3oc2=O)cs1	67% (inactive)
O=C(O)c1c(=O)cccc2ssc12	-52.8% (active)
N#Cc1c(-c2ccc(Cl)cc2)nc(NN=Cc2ccco2)nc1N1CCOCC1	76.9% (inactive)
CCCn1c(=O)[nH]c(N)c([C@H]2c3ccccc3Oc3[nH]c(=O)n(CCC)c(=O)c32)c1=O	99.4% (inactive)
COc1ccc(-c2n[nH]nc2-c2csc3ccccc23)cc1OC	66.2% (inactive)
